Inhibition data for 91 compounds are collected here from PubChem BioAssay AID1662 (Broad Institute, 2009).

Each structure is given as a SMILES string. Values joined by “and” are separate entries in the source; they are usually repeats but may differ in a detail not shown here. Equal entries are not always repeated. Among all 300,000 compounds or so, about 4,000 (1.3%) were called active. The entries come from a sample that favours actives as a whole. A number with no mark means an inactive call.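 The calls were made as follows: active = mean replicate score, as percent of positive control median, at least 50; inconclusive = mean below 50 but one replicate at or above 50; inactive = mean and every replicate below 50.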

This assay can be described thus: kanamycin survival loss of SKKanGAS strain – BacTiter-Glo luminescence, streptokinase expression inhibitor project, primary screen (AID 1662).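 Also: strain carries kanamycin resistance gene driven by streptokinase promoter and grows in 40 µg/ml kanamycin; loss of luminescence reflects streptokinase promoter inhibition or plain growth inhibition; 0% = median of DMSO wells and 100% = positive control at its reference dose.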 The following applies: S. pyogenes SKKanGAS, kanamycin growth, 6 h, at 7.5 µM, hits give high values.
As usually defined, the inhibition is the drop in the measured response relative to a control, in per cent. On to `O=[N+]([O-])c1cc(S(=O)(=O)Nc2cccc(Cl)c2)ccc1N=Nc1c(O)[nH]c2ccccc12`, for which the inhibition was 59.8% (active).

Turning to `COc1cc2ccccc2cc1C(=O)Nc1ccncc1`, the inhibition was -4.59%.

Turning to `Cc1scc(C(=O)NNC(=S)NCC(C)C)c1C`, the inhibition is -0.356%.

On to `FC(F)(F)c1cc(-c2cccs2)nc(NCc2ccco2)n1`, for which the inhibition was -2.9%.

Consider `O=C(N/N=C/c1cc([N+](=O)[O-])ccc1O)/C(=C\c1cccs1)NC(=O)c1ccccc1`, for which the inhibition is 83.5% (active).

`COc1ccccc1C(C)NC(=O)Cc1ccsc1` (stereo unspecified): the inhibition was 5.44%.

On to `COc1cc(/C=C(\C#N)c2nc3c(s2)CC(C)CC3)ccc1O` (stereo unspecified), for which the inhibition was 10.1%.

In the case of `COc1ccccc1-c1nc(SC)n[nH]1`, the inhibition was -1.68%.

On to `COc1ccc(NC(=O)CSc2nc3ccccc3c(=O)n2C)cc1`, for which the inhibition was -4.23%.

Turning to `Cc1cc(C(F)(F)F)nn1-c1nc(-c2ccco2)cc(C(F)(F)F)n1`, the inhibition is 7.56%.

For `COc1ccc(C2CC(c3cccs3)=NN2c2ccccc2)cc1` (stereo unspecified), the inhibition is 11.6%.

Consider `O=C1c2ccccc2S(=O)(=O)c2cc(N3CCN(c4ccccn4)CC3)ccc21`, for which the inhibition is 14.1%.

Turning to `O=[N+]([O-])c1ccc(S(=O)(=O)Nc2cccc(-c3ccc(N4CCCC4)nn3)c2)cc1`, the inhibition is 0.0506%.

On to `CC(OC(=O)CNC(=O)c1ccc(Cl)c([N+](=O)[O-])c1)C(=O)NCc1ccco1` (stereo unspecified), for which the inhibition was -7.18%.

Take `C/C(=N\NC(=O)c1ccc(C)cc1)C1C(=O)c2ccccc2C1=O`: the inhibition is 52.3% (active).

As for `Nc1ccc(S(=O)(=O)Nc2nccc(/C=C/c3ccc(Br)s3)n2)cc1`, the inhibition was 2.22%.

With `CCCc1ccc(OCCNC(=O)c2ccco2)cc1`, the inhibition is -5.79%.

As for `COc1cc(NS(=O)(=O)c2ccc(NC(=S)NC(=O)c3ccc(Br)cc3)cc2)ncn1`, the inhibition was 16.4%.

Consider `COc1cc(/C=N/Nc2nc3ccccc3s2)ccc1O`, for which the inhibition is -7.58%.

`COC(=O)N/N=C/c1ccc(/C=N/NC(=O)OC)cc1`: the inhibition is -10.9%.

For `CCCOc1ccc(-c2nc(N)n[nH]2)cc1`, the inhibition was -0.246%.

With `CCOc1cc(-c2cc(-c3ccc(NC(C)=O)cc3)nc(N)c2C#N)ccc1O`, the inhibition was 83.8% (active).

In the case of `CCCN(CC(=O)Nc1ccccc1OC)C(=O)CCC(=O)c1ccc(F)cc1`, the inhibition was -6.42%.

`CCOC(=O)c1ccc(NC(=O)c2nc[nH]c2C(=O)NCc2ccccc2)cc1`: the inhibition was 18.8%.

`COc1cc(NC(=O)c2cccs2)ccc1NC(=O)c1ccccc1Cl`: the inhibition is 3.93%.

With `NC(=O)c1nnsc1-c1ccc(-c2snnc2C(N)=O)cc1`, the inhibition is 2.07%.

Consider `O=[N+]([O-])c1cc(Br)c(O)c(/C=N/Nc2nc3ccccc3s2)c1`, for which the inhibition is 92% (active).

`O=C(COC(=O)c1cccc(Br)c1)Nc1cccc2c1C(=O)c1ccccc1C2=O`: the inhibition is -1.24%.

Turning to `NC(N)=N/N=C/c1ccc(OCc2ccc(Cl)cc2Cl)cc1`, the inhibition was 50.8% (active).

For `O=C(c1ccc(OC2CCN(C(=O)c3cccnc3)CC2)cc1)N1CCCCCC1`, the inhibition was -5.73%.

On to `CC(C)(C)Nc1nc(-c2ccccn2)nc2ccccc12`, for which the inhibition is 87.4% (active).

As for `COc1ccccc1CCC(=O)NNC(=O)c1ccncc1`, the inhibition is -5.32%.

Take `c1ccc(NCc2cccc3ccccc23)nc1`: the inhibition is 22.8%.

For the compound `Cc1ccccc1NC(=O)CNc1ccccc1N1CCCCC1`, the inhibition was 9.21%.

For `O=C(c1cccs1)N(Cc1cc2ccccc2[nH]c1=O)CC1CCCO1` (stereo unspecified), the inhibition is -2.88%.

In the case of `COc1ccc(-n2cnnc2SCC(=O)Nc2cccc([N+](=O)[O-])c2)cc1`, the inhibition is -8.4%.

As for `N#CCSc1nc2ccc(N3CCOCC3)cc2c(=O)n1CCc1ccccc1`, the inhibition is 71.7% (active).

Take `CCOC(=O)c1c(-c2ccccc2)oc2cc(Br)c(O)c(C=O)c12`: the inhibition is 56.9% (active).

Take `Cc1occc(=O)c1OCc1c(Cl)cccc1Cl`: the inhibition is 1.59%.

As for `COc1cccc(CN(C)CC2CCCN(CCc3ccc(Cl)cc3)C2)c1OC` (stereo unspecified), the inhibition is -0.785%.

For the compound `COc1ccc(NC(=O)CN2C(=O)CSc3ccc(S(=O)(=O)N4CCC(C)CC4)cc32)cc1`, the inhibition was 10.8%.

With `COc1ccc2nc(NC(=O)c3ccc(Br)s3)sc2c1`, the inhibition was 38.2%.

Take `Fc1ccccc1CNC(=S)Nc1ccc(Cl)cc1`: the inhibition is 18%.

As for `CCOC(=O)C1=C(CCc2ccccc2)NC(=O)NC1c1ccc2ccccc2c1` (stereo unspecified), the inhibition is 19.2%.

Consider `CN1C(=O)/C(=C\c2ccc(-c3ccccc3)o2)SC1=S`, for which the inhibition is 7.05%.

On to `O=C(Nc1nnc(-c2ccccc2)o1)c1cc(-c2cccs2)nc2ccccc12`, for which the inhibition is 92.3% (active).

In the case of `COCc1ccc(C(=O)NC2CC(C)(C)Cc3c2cnn3-c2ccc(C)cc2)o1` (stereo unspecified), the inhibition was -6.03%.

With `Clc1ccc(Cl)c(Oc2ccc(Oc3nc(Cl)ccc3Cl)cc2)n1`, the inhibition is -7.12%.

For `CC(=O)Nc1ccc(/C=N/NC(=O)c2cccs2)cc1`, the inhibition is 5.44%.

Take `COc1ccc(CCNC2=CC(=O)CC(C)(C)C2)cc1`: the inhibition is -6.22%.

On to `CCN1CC(CN(C)Cc2nc(-c3ccc(Cl)cc3)no2)CC1=O` (stereo unspecified), for which the inhibition was 1.31%.

For the compound `CCc1nn(CCCN2CCN(c3cccc(Cl)c3)CC2)c(=O)n1CCOc1ccccc1`, the inhibition was -2.67% and -3.29%.

Take `CN(C)CCN(Cc1ccccc1)S(=O)(=O)c1csc(C(N)=O)c1`: the inhibition is -1.24%.

On to `CN(C)CCCN(C(=O)c1ccc(S(=O)(=O)N2CCCCCC2)cc1)c1nc2cc3c(cc2s1)OCCO3`, for which the inhibition is -2.65%.

In the case of `Cc1nn(C)c(C)c1S(=O)(=O)N1CCC(CO)(Cc2ccc(Cl)cc2)CC1`, the inhibition was -2.57%.

As for `Cc1ccc(NC2=C(Cl)C(=O)OC2OC(=O)c2ccccc2C)cc1` (stereo unspecified), the inhibition is 66% (active).

In the case of `CSCc1nnc(NC(=O)c2ccc(S(=O)(=O)N3CCCCC3C)cc2)o1` (stereo unspecified), the inhibition was 39.4%.

As to `CN(c1cccc(NC(=O)Nc2ccc(Cl)cc2)c1)S(C)(=O)=O`, the inhibition was -13.9%.

As to `COc1ccc(C(=NN)c2ccc(OC)cc2)cc1`, the inhibition was -9.25%.

For the compound `CS(=O)(=O)N1CCN(CC(=O)NC2CCCC2)CC1`, the inhibition is -2.39%.

On to `COc1ccc(Cl)cc1C(=O)NNC(=S)NC(=O)/C=C/c1ccco1`, for which the inhibition is 80.2% (active).

Regarding `CC(=O)O[C@H]1CC[C@@]2(C)[C@@H](CC[C@@H]3[C@@H]2CC[C@]2(C)[C@@H](C(C)(C)O)C[C@@H]32)C1`, the inhibition was 29%.

For `O=C(Nc1nc2ccccc2s1)c1ccc2c(c1)OCO2`, the inhibition is -10.7%.

With `CCc1c(C)c2ccc(OC3CCCCC3=O)cc2oc1=O` (stereo unspecified), the inhibition is -6.62%.

Take `O=C(CCNC(=O)c1ccc(Br)cc1)NCCCc1ccccc1`: the inhibition is -14.7%.

Take `COc1cccc(/C(C)=N/Nc2ncc(Cl)cc2Cl)c1`: the inhibition is -4.25%.

Regarding `COc1ccc(N2CCN(CCCNC(=O)C3CCN(S(=O)(=O)N4CCOCC4)CC3)CC2)cc1`, the inhibition is 0.276%.

Consider `COc1ccc(CCNC(=O)CCCCCNC(=O)N2CCn3c2nc2ccccc23)cc1OC`, for which the inhibition is 3.33%.

For `Cc1ccc(CNC(=O)CCN2C(=O)[C@@H]3Cc4ccccc4CN3C2=O)cc1`, the inhibition was 4.22%.

Consider `O=C(CCn1c(=O)[nH]c2ccccc2c1=O)NCCCN1CCN(c2cccc(Cl)c2)CC1`, for which the inhibition was 2.26%.

`Cn1ccc(=Nc2ccc(NC(=O)c3ccc(N=c4ccn(C)c5ccc([N+](=O)[O-])cc45)cc3)cc2)cc1`: the inhibition is 75.8% (active).

As to `Cc1noc(NS(=O)(=O)c2ccc(NC(=O)c3oc4ccc(F)cc4c3C)cc2)c1C`, the inhibition was 25.3%.

On to `CC1=NNC(=O)C1CCC(=O)N/N=C\c1cccc(Cl)c1` (stereo unspecified), for which the inhibition was 4.3%.

For the compound `COc1ccc(Cl)cc1N(CC(=O)N1CCCCC1)S(C)(=O)=O`, the inhibition is -8.05%.

Turning to `CN(C)c1nc(=Nc2cccc(Cl)c2)ss1`, the inhibition is 53.2% (active).

For the compound `O=C(Nc1cn(-c2ccccc2)nc1-c1ccccc1)c1ccccc1`, the inhibition is -2.24%.

On to `COC(CNC(=O)c1ccc2c(c1)ncn2-c1cc(C)cc(C)c1)OC`, for which the inhibition is 0.722%.

`Cc1ccc(S(=O)(=O)c2c(COC(=O)c3cccc(Cl)c3)c(-c3ccccc3)nn2C)cc1`: the inhibition is -28.6%.

Consider `COc1ccc(CCNC(=O)CSc2nc3[nH]ncc3c(=O)n2-c2cccc(C(F)(F)F)c2)cc1OC`, for which the inhibition was -2.08%.

Consider `COc1ccc(C(=O)NC(=S)N2CCCCC2c2cccnc2)cc1OC` (stereo unspecified), for which the inhibition is 5.87%.

For the compound `O=C(OCc1ccc(-c2ccccc2)cc1)c1cccc(O)c1`, the inhibition is 54.9% (active).

In the case of `NCC(=O)c1cccc2ccc[n+]([O-])c12`, the inhibition is -3.82%.

Turning to `CC1COc2ccccc2N1C(=O)c1ccc(F)cc1` (stereo unspecified), the inhibition is 0.0101%.

On to `Cn1ccc(NC(=O)Nc2ccc(Cl)cc2)n1`, for which the inhibition was -3.73%.

On to `O=C(NCC(c1ccco1)N1CCc2ccccc2C1)c1ccccc1Cl` (stereo unspecified), for which the inhibition was 17.4%.

For `CCCCCCc1ccc(O)cc1O`, the inhibition was 9.42%.

For `Clc1ccc(Nc2nc(-c3cccs3)cs2)nc1`, the inhibition is 64.4% (active).

Consider `COc1ccc(Oc2cn[nH]c2-c2ccc(OC)cc2O)cc1`, for which the inhibition is 13.6%.

As for `Cc1cc(C)c(NC(=O)c2oc3ccccc3c2COc2ccccc2)c(C)c1`, the inhibition was 58.7% (active).

For `C/C(=N\NC(=O)OC(C)(C)C)c1ccc[nH]1`, the inhibition is -6.42%.

Regarding `CC(C)NC(=S)NN=C1CCCCCCCCCCC1`, the inhibition is 63.8% (active).
